# Assay results published in PubChem BioAssay AID1159580 (chemical genetic matrix, 2015).
# Screen size: about 5,500 compounds; about 2,000 (36%) were called active. Another 18% or so got no clear call; they are omitted. This is one part of the list. A number with no mark means an inactive call. Cut-off read from the data, not from the text of the source: active = normalized growth mostly below about 0.91 (no sharp cut-off); inconclusive = no clear call, values can overlap the other calls; inactive = mostly above about 0.92.
# Assay: chemical genetic growth profiling, strain panel (AID 1159580);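 note: tested at 20 µM; growth read once vehicle control cultures reached saturation at 30 °C; 1 = growth at the plate median or of vehicle wells; lower values mean less growth of the strain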
# Conditions: S. cerevisiae deletion strains, growth OD
structure (smiles),measurement,setting,value
O=c1cc(-c2ccccc2)oc2cccc(O)c12,normalized growth,"locus YAL021C, strain ccr4, active compounds read low",0.95
same,normalized growth,"locus YAL026C, strain drs2, active compounds read low",0.93
same,normalized growth,"locus YAL030W, strain snc1, active compounds read low",0.972
same,normalized growth,"locus YBL061C, strain skt5, active compounds read low",0.938
same,normalized growth,"locus YBR009C, strain hhf1, active compounds read low",0.969
same,normalized growth,"locus YBR023C, strain chs3, active compounds read low",0.892 (active)
same,normalized growth,"locus YBR171W, strain sec66, active compounds read low",0.952
same,normalized growth,"locus YBR231C, strain swc5, active compounds read low",0.943
same,normalized growth,"locus YBR279W, strain paf1, active compounds read low",0.931 (active)
same,normalized growth,"locus YCL011C, strain gbp2, active compounds read low",0.967
same,normalized growth,"locus YCL016C, strain dcc1, active compounds read low",0.938
same,normalized growth,"locus YCL061C, strain MRC1, active compounds read low",0.969
same,normalized growth,"locus YCL069W, strain vba3, active compounds read low",0.959
same,normalized growth,"locus YCR088W, strain abp1, active compounds read low",0.972
same,normalized growth,"locus YDL005C, strain med2, active compounds read low",0.994
same,normalized growth,"locus YDL040C, strain nat1, active compounds read low",0.961
same,normalized growth,"locus YDR001C, strain nth1, active compounds read low",0.961
same,normalized growth,"locus YDR069C, strain doa4, active compounds read low",0.985
same,normalized growth,"locus YDR137W, strain rgp1, active compounds read low",0.716 (active)
same,normalized growth,"locus YDR159W, strain sac3, active compounds read low",1.03
same,normalized growth,"locus YDR195W, strain ref2",1.37 [resistant] (active)
same,normalized growth,"locus YDR297W, strain sur2, active compounds read low",0.977
same,normalized growth,"locus YDR334W, strain swr1, active compounds read low",0.964
same,normalized growth,"locus YDR335W, strain msn5, active compounds read low",0.968
same,normalized growth,"locus YDR392W, strain spt3, active compounds read low",0.605 (active)
same,normalized growth,"locus YEL003W, strain gim4, active compounds read low",0.981
same,normalized growth,"locus YEL037C, strain rad23, active compounds read low",0.959
same,normalized growth,"locus YEL061C, strain CIN8 (second series), active compounds read low",0.963
same,normalized growth,"locus YER015W, strain faa2, active compounds read low",0.969
same,normalized growth,"locus YER016W, strain bim1, active compounds read low",0.974
same,normalized growth,"locus YER111C, strain swi4, active compounds read low",0.985
same,normalized growth,"locus YER155C, strain BEM2 (second series), active compounds read low",0.506 (active)
same,normalized growth,"locus YFR010W, strain ubp6, active compounds read low",0.959
same,normalized growth,"locus YGL167C, strain pmr1, active compounds read low",0.969
same,normalized growth,"locus YGL173C, strain kem1, active compounds read low",0.946
same,normalized growth,"locus YGL227W, strain vid30, active compounds read low",0.977
same,normalized growth,"locus YGL240W, strain doc1, active compounds read low",0.924
same,normalized growth,"locus YGL253W, strain hxk2, active compounds read low",0.859 (active)
same,normalized growth,"locus YHR013C, strain ard1, active compounds read low",0.897
same,normalized growth,"locus YHR027C, strain rpn1, active compounds read low",0.98
same,normalized growth,"locus YHR030C, strain SLT2, active compounds read low",1.02
same,normalized growth,"locus YHR079C, strain IRE1, active compounds read low",0.992
same,normalized growth,"locus YHR142W, strain chs7, active compounds read low",0.765 (active)
same,normalized growth,"locus YJL092W, strain hpr5, active compounds read low",0.975
same,normalized growth,"locus YJL095W, strain BCK1 (second series), active compounds read low",0.971
same,normalized growth,"locus YJL095W, strain BCK1, active compounds read low",0.995
same,normalized growth,"locus YJL115W, strain asf1, active compounds read low",0.979
same,normalized growth,"locus YJL129C, strain trk1, active compounds read low",0.912
same,normalized growth,"locus YJL154C, strain vps35, active compounds read low",0.981
same,normalized growth,"locus YJL164C, strain tpk1, active compounds read low",0.902 (active)
same,normalized growth,"locus YJL166W, strain qcr8, active compounds read low",0.908
same,normalized growth,"locus YJL187C, strain SWE1, active compounds read low",0.966
same,normalized growth,"locus YJR066W, strain TOR1, active compounds read low",0.923
same,normalized growth,"locus YKL160W, strain elf1, active compounds read low",0.872 (active)
same,normalized growth,"locus YKR026C, strain gcn3, active compounds read low",0.969
same,normalized growth,"locus YKR091W, strain srl3, active compounds read low",0.985
same,normalized growth,"locus YLL001W, strain dnm1, active compounds read low",0.939
same,normalized growth,"locus YLL026W, active compounds read low",0.972
same,normalized growth,"locus YLL041C, strain sdh2, active compounds read low",0.97
same,normalized growth,"locus YLR027C, strain aat2, active compounds read low",0.934
same,normalized growth,"locus YLR113W, strain HOG1, active compounds read low",1.03
same,normalized growth,"locus YLR221C, strain rsa3, active compounds read low",0.883 (active)
same,normalized growth,"locus YLR258W, strain gsy2, active compounds read low",0.961
same,normalized growth,"locus YLR262C, strain YPT6 (second series), active compounds read low",0.78 (active)
same,normalized growth,"locus YLR320W, strain mms22, active compounds read low",0.774 (active)
same,normalized growth,"locus YLR342W, strain FKS1, active compounds read low",0.984
same,normalized growth,"locus YLR357W, strain rsc2, active compounds read low",1.01
same,normalized growth,"locus YLR370C, strain arc18, active compounds read low",0.964
same,normalized growth,"locus YLR384C, strain iki3, active compounds read low",0.976
same,normalized growth,"locus YML120C, strain ndi1, active compounds read low",0.917
same,normalized growth,"locus YMR058W, strain fet3, active compounds read low",0.888 (active)
same,normalized growth,"locus YMR125W, strain sto1, active compounds read low",1
same,normalized growth,"locus YMR129W, active compounds read low",0.979
same,normalized growth,"locus YMR205C, strain PFK2, active compounds read low",0.972
same,normalized growth,"locus YMR231W, strain pep5, active compounds read low",0.986
same,normalized growth,"locus YNL071W, strain lat1, active compounds read low",0.62 (active)
same,normalized growth,"locus YNL183C, strain NPR1, active compounds read low",0.943
same,normalized growth,"locus YNL209W, strain ssb2, active compounds read low",0.978
same,normalized growth,"locus YNL248C, strain rpa49, active compounds read low",0.755 (active)
same,normalized growth,"locus YNL322C, strain KRE1 (second series), active compounds read low",0.996
same,normalized growth,"locus YNR049C, strain mso1, active compounds read low",0.965
same,normalized growth,"locus YOR001W, strain rrp6, active compounds read low",0.911
same,normalized growth,"locus YOR070C, strain gyp1, active compounds read low",0.937
same,normalized growth,"locus YOR080W, strain dia2, active compounds read low",0.982
same,normalized growth,"locus YOR083W, strain WHI5, active compounds read low",0.886 (active)
same,normalized growth,"locus YOR106W, strain vam3, active compounds read low",0.923
same,normalized growth,"locus YOR231W, strain MKK1, active compounds read low",1.01
same,normalized growth,"locus YOR265W, strain rbl2, active compounds read low",0.954
same,normalized growth,"locus YOR270C, strain vph1, active compounds read low",0.66 (active)
same,normalized growth,"locus YOR290C, strain snf2, active compounds read low",0.873
same,normalized growth,"locus YPL051W, strain arl3, active compounds read low",0.853 (active)
same,normalized growth,"locus YPL078C, strain atp4, active compounds read low",0.807 (active)
same,normalized growth,"locus YPL106C, strain sse1, active compounds read low",0.973
same,normalized growth,"locus YPL240C, strain hsp82, active compounds read low",0.974
same,normalized growth,"locus YPL256C, strain CLN2, active compounds read low",1.05
